Experimental data as given in PubChem BioAssay.
Measured potencies and affinities stand elsewhere. Results filed as inconclusive are left out. Calls of active or inactive are those of the source. Unless noted, how the calls were made is not given here.

Experiments:
[1] = RMG-1 ovarian cancer cell viability loss – cherry-pick, dose response (AID 687029;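 active means signal drop whose fitted half-maximal concentration is at most twice the top valid dose, in every test run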;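 further: cells exposed to compound for 96 hours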)
[2] = IOSE-T80 viability loss, PAX8-independent line – cell-based, cherry-pick, selectivity assay for PAX8 inhibitor project, dose response (AID 687032;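 active means fitted half-maximal concentration for viability loss no higher than twice the top valid dose, in every repeat run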;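 further: cells exposed to compound for 96 h before reading; 0% = neutral control wells and -100% = 2 µM mitoxantrone kill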)
[3] = general cell-killing toxicity readout – plate reader, dry powder samples, cytotoxicity control for PAX8 inhibitor project, dose response (AID 743021)
[4] = CMV-driven luciferase expression suppression in HEK293 – cell-based, luminescence, dry powder, counter-screen for Pax8 inhibitor project, dose response (AID 743020;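 active means signal-lowering compounds whose fitted half-maximal concentration is at or below twice the top tested dose in every run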;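 further: HEK293 cells stably expressing the CMV luciferase reporter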)
[5] = A2780 cell killing – plate reader, dry powder samples, cytotoxicity control, dose response (AID 743046);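 further: 0% = neutral control wells and -100% = cytotoxic reference compound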
[6] = OVCAR8 cell viability loss – plate reader, dry powder samples, PAX8 project, dose response (AID 743197)
[7] = IGROV1 cell killing – plate reader, dry powder samples, PAX8 inhibitor project, dose response (AID 743043);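 further: more negative means fewer viable cells or more cytotoxicity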

Measured: activity change, negative = cytotoxicity

CCOc1ccc(CCN2C(=S)N([C@@H](Cc3ccc(O)cc3)CN3CCC[C@@H]3CN3C(=S)NC[C@@H]3CC(C)C)C[C@@H]2Cc2ccc(O)cc2)cc1
inactive: [1] | [2] | [3]

CN(C)CCNc1ccc(CO)c2sc3ccc(O)cc3c(=O)c12
inactive: [1] | [2] | [3]

COC(=O)c1ccccc1-c1c2ccc(=N)cc-2oc2cc(N)ccc12
inactive: [1] | [2] | [3]

CC(C)(C)OC(=O)NCCCC[C@H](NC(=O)c1[nH]cnc1C(=O)N[C@@H](Cc1ccccc1)C(=O)OC(C)(C)C)C(=O)OC(C)(C)C
inactive: [1] | [2] | [3]

Cc1cc(-n2c(SCC(=O)NCCC3=CCCCC3)nc3n[nH]c(C)c3c2=N)ccc1Cl
inactive: [1] | [2] | [3]

CCOC(=O)c1cnn(CCOC(=O)c2cccc(F)c2)c1NC(=O)c1cccc(F)c1
inactive: [1] | [2] | [3]

N#Cc1c(N)n(C2OC(CO)C(O)C2O)c2ncnc(N)c12 (stereo unspecified)
inactive: [1] | [2] | [3]

COc1ccc(S(=O)(=O)N2CCCCN3[C@H](CO)[C@H](c4ccc(C#CC(C)C)cc4)[C@H]3C2)cc1
not listed: [3] | [7]
inactive: all other assays above

C[C@@H]1CCCCO[C@@H](CN(C)CC2CCCCC2)[C@H](C)CN([C@H](C)CO)C(=O)c2cc(NS(=O)(=O)c3ccc(Cl)cc3)ccc2O1
inactive: [1] | [2] | [3]

CC1CCN(CCc2nc3cc(NS(=O)(=O)c4ccccc4)ccc3n2C)CC1
inactive: [1] | [2] | [3]

COc1cc(/C=N/NS(=O)(=O)c2ccc(C)cc2)ccc1OCc1cccc(C(=O)O)c1
inactive: [1] | [2] | [3]

CC(C)N1CCc2c(sc(NC(=O)c3ccc([N+](=O)[O-])o3)c2C(N)=O)C1
inactive: [1] | [2] | [3]

COc1cc(/C=N/NS(=O)(=O)c2ccc(C)cc2)ccc1OCc1ccc(C(=O)O)cc1
inactive: [1] | [2] | [3]

C#CCN(C[C@@H]1[C@@H](OC(=O)NCc2ccc(OC)c(OC)c2)[C@@H](OC(=O)NCc2ccc(OC)c(OC)c2)Cn2c(=O)ccc(=O)n21)S(=O)(=O)c1ccc(C)cc1
inactive: [1] | [2] | [3]

N#CC1(NC(=O)Cn2ncc(Cl)c(Cl)c2=O)CCCCC1
inactive: [1] | [2] | [3]

CC(=O)NC(c1ccc2ccccc2c1)c1ccc2cccnc2c1O (stereo unspecified)
inactive: [1] | [2] | [3]

Oc1ccc2ccccc2c1N=Nc1nccs1
inactive: [1] | [2] | [3]

CCN1CCN(Cc2ccc(NC(=O)c3cc(NC(=O)C(=O)c4c[nH]c5ccccc45)cc(OC)c3)cc2C(F)(F)F)CC1
inactive: [1] | [2] | [3]

Cn1nnnc1Sc1ncnc2scc(-c3cccc4c3sc3ccccc34)c12
inactive: [1] | [2] | [3]

CCC1(O)C(=O)OCc2c1cc1n(c2=O)Cc2cc3c(N)cccc3nc2-1 (stereo unspecified)
inactive: [1] | [2] | [3]

C=CCNC(=S)N/N=C(\C)c1ccccn1
inactive: [1] | [2] | [3]

CS(=O)(=O)c1ncc(Cl)c(C(=O)Nc2ccc3ccccc3c2)n1
inactive: [1] | [2] | [3] 1.87% [at 8 µM]

Cc1cccc(C2(c3cccc(C)c3)CC2C(=O)Nc2ccc([N+](=O)[O-])cc2O)c1 (stereo unspecified)
inactive: [1] | [2] | [3]

Cc1[nH]c2ccccc2c(=O)c1C(=O)/C=C/c1ccccc1
inactive: [1] | [2] | [3]

CCOC(=O)c1cnc2ccc(C(=O)OC)cc2c1Nc1ccc(C(=O)O)cc1
inactive: [1] | [2] | [3]

COc1cc(NC(=O)Cn2ncc(Cl)c(Cl)c2=O)c(C)cc1[N+](=O)[O-]
inactive: [1] | [2] | [3]

COc1ccc(C(=O)NN(C)c2nc(C(F)(F)F)nc3ccccc23)cc1
inactive: [1] | [2] | [3]

CC(=O)OC1CCC2(C)C(CCC3C4CC=C(C(C)=O)C4(C)OC(=O)CC32)C1 (stereo unspecified)
inactive: [1] | [2] | [3]

O=c1c(Cl)c(Cl)cnn1Cc1nnc(-c2ccccc2Br)o1
inactive: [1] | [2] | [3]

CCOc1ccccc1C1C2=C(COC2=O)Nc2cc3c(cc21)OCO3 (stereo unspecified)
inactive: [1] | [2] | [3]

COc1ccc(OC)c(-c2nnc3n2N=C(c2ccc(OC)c(OC4CCOC4)c2)CS3)c1 (stereo unspecified)
inactive: [1] | [2] | [3]

Cc1ccc(C(=O)c2cc([N+](=O)[O-])ccc2N2CCCCC2)cc1
inactive: [1] | [2] | [3]

CCC(=O)OCCNc1cc(Sc2nccn2C)c2nonc2c1[N+](=O)[O-]
inactive: [1] | [2] | [3]

Cc1ccc2nc(C)cc(Nc3ccc([N+](=O)[O-])cc3)c2c1
inactive: [1] | [2] | [3]

COc1c(C=O)c2c(c(OC)c1OC)-c1ccc(OC)c(=O)cc1C(NC(C)=O)CC2 (stereo unspecified)
inactive: [1] | [2] | [3]

CC(=O)N1CCc2c(sc(NC(=O)c3ccc([N+](=O)[O-])o3)c2C#N)C1
inactive: [1] | [2] | [3]

Cc1ccc(C)c(CSC2=NCCN2C(=O)Cc2ccc([N+](=O)[O-])cc2)c1
inactive: [1] | [2] | [3]

C[C@H]1CCCCO[C@H](CN(C)C(=O)Nc2ccc(C(F)(F)F)cc2)[C@@H](C)CN([C@@H](C)CO)C(=O)c2cc(NC(=O)Nc3ccc(F)cc3)ccc2O1
inactive: [1] | [2] | [3] | [7]

CC(=NNC(=S)N1CCN(C2CCCCCC2)CC1)c1ccccn1
inactive: [1] | [2] | [3]

CC(C)C(=O)N1CCN(c2ccc(NC(=O)c3ccc([N+](=O)[O-])o3)cc2)CC1
inactive: [1] | [2] | [3]

N#Cc1cccc(-c2ccc(C3[C@@H]4CN(C(=O)C5CC5)C[C@H]3N4)cc2)c1 (stereo partly specified)
inactive: [1] | [2] | [3]

O=C(O)CCCN1C(=O)/C(=C\C(Cl)=C\c2ccccc2)SC1=S
inactive: [1] | [2] | [3]

NC(=O)c1ccsc1NC(=O)c1ccc([N+](=O)[O-])o1
inactive: [1] | [2] | [3]

CN[C@H]1CCc2cc(OC)c(OC)c(OC)c2-c2ccc(OC)c(=O)cc21
inactive: [1] | [2] | [3]

CCS(=O)(=O)c1ncc(Cl)c(C(=O)Nc2ccc(S(=O)(=O)N3CCCC(C)C3)cc2)n1 (stereo unspecified)
inactive: [1] | [2] | [3]

Cc1ccc(S(=O)(=O)N(C)C[C@@H]2Oc3ccc(NC(=O)Nc4ccc(C(F)(F)F)cc4)cc3CC(=O)N([C@H](C)CO)C[C@@H]2C)cc1
inactive: [1] | [2] | [3]
